Results with a measured potency or affinity are listed apart. Activity calls are given as the source filed them. Cut-off not given; nearly all actives show IC50 up to about 0.98 µM.
Each molecule was assayed against Calcium-dependent protein kinase 1 (Plasmodium falciparum (isolate 3D7)) (UniProt P62344) (assay: PfCDPK1 kinase inhibitors, biochemical, TCAMS library (AID 1159585;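 further: inhibitors leave more ATP so luminescence rises with inhibition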)). Settings: recombinant PfCDPK1, Kinase-Glo ATP depletion luminescence.
Chain of Calcium-dependent protein kinase 1 (Plasmodium falciparum (isolate 3D7)) (P62344 whole entry, looked up): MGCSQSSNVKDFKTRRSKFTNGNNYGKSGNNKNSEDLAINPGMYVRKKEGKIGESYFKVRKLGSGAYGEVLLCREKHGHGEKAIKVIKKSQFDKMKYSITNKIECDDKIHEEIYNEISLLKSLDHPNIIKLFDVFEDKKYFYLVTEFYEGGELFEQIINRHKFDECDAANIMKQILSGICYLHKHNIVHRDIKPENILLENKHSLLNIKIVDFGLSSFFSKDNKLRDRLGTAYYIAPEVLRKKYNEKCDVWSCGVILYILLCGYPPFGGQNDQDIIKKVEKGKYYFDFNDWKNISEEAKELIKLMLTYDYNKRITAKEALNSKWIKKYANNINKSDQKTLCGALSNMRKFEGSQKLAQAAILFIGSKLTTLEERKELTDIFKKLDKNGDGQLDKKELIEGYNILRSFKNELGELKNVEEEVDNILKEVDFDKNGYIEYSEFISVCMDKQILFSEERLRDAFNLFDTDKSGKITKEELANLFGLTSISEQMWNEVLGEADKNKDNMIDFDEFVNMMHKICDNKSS
For `Cc1cc(NCCCCCCCCNc2cc(C)nc3ccccc23)c2ccccc2n1`, the outcome was “inactive”. With `CC(C)n1ncc2c(C(=O)N3CCCC4CCCCC43)cc(C3CC3)nc21` (stereo not given) the outcome was “inactive”. In the case of `CCCC1CCNC(C(O)c2ccnc3ccc(OC)cc23)C1` (stereo not given), the outcome is reported as “inactive”. With `CC(C)C(=O)n1ncc2c3c(N)nc(N)nc3ccc21` the outcome was “inactive”. With `Oc1ccc(CCCNc2nc(NCc3cccc4ccccc34)nc(N3CCNCC3)n2)cc1` the outcome was “inactive”. `CC1N=C(N)N=C(N)N1OCc1ccccc1` (stereo not given) was tested, and the outcome was “inactive”. With `CC(C)c1cc(N)c2cc(NC(=O)COCC(=O)Nc3ccc4nc(C(C)C)cc(N)c4c3)ccc2n1` the outcome was “inactive”. With `Cc1ccnc(Nc2nc(-c3ccccn3)cs2)c1` the outcome was “inactive”. With `NC(=O)c1cccc(C(=O)Nc2ccc(-c3cccc(-c4nc5ccc(C(F)(F)F)cc5[nH]4)c3)cc2)c1` the outcome was “inactive”. With `COc1ccc(CC(=O)Nc2ccc(Nc3nc(C)cc(N(C)C)n3)cc2)cc1` the outcome was “inactive”. With `CC1(C)N=C(NC(=O)c2ccc([N+](=O)[O-])cc2)N=C(N)N1OCc1ccc2ccccc2c1` the outcome was “inactive”. With `Cc1ccc(C)c(C2CCN(CCCCNC(=O)c3ccc(NC(=O)c4ccc(Cl)cc4)cc3)CC2)c1` the outcome was “inactive”. For `CCCc1ccc(NC(=O)c2ccc(CN3CCCN(Cc4cccc(O)c4)CC3)cc2)cc1`, the outcome was “inactive”. With `Cc1[nH]c(C)c(-c2ccc(OCc3cccc(C(F)(F)F)c3)nc2)c(=O)c1Br` the outcome was “inactive”. For `COc1ccccc1NC(=O)Nc1cccc(-c2cccc(-c3nc4ccc(C(F)(F)F)cc4[nH]3)c2)c1`, the outcome was “inactive”. In the case of `Cc1cc(NN=Cc2cccc(F)c2)c2ccc(F)cc2n1`, the outcome is reported as “inactive”. `CN1CCc2cc(I)c(O)cc2C1Cc1ccccc1Cl` (stereo not given) was tested, and the outcome was “inactive”. With `O=C(/C=C/c1ccc(Cl)c(Cl)c1)NCCCCCN1CCN(C(=O)Nc2ccc(Cl)c(C(F)(F)F)c2)CC1` the outcome was “inactive”. `CCN1CCC(N(Cc2ccc(-c3ccc(C(F)(F)F)cc3)cc2)C(=O)Cn2c(CCc3cccc(F)c3F)cc(=O)c3ccccc32)C1` (stereo not given) was tested, and the outcome was “inactive”. For `Cc1cc2nc(-c3ccc(/C=C/C(=O)NCc4ccc(Cl)c(Cl)c4)cc3)[nH]c2cc1C`, the outcome was “inactive”. For `CC(=O)Nc1cccc(CNCc2ccc(-c3cnc(N4CCCC(C)(C)C4)nc3)cc2)c1`, the outcome was “inactive”. In the case of `Cc1cc(NCCc2ccccc2)nc(/N=C(\N)Nc2ccccc2Cl)n1`, the outcome is reported as “inactive”. With `CC(C)CC(NC(=O)c1cccc(OCCN2CCOCC2)c1)C(=O)NC(/C=N/NC(=O)c1ccccc1)CCc1ccccc1` (stereo not given) the outcome was “inactive”. In the case of `CC(C)(C)c1cc(C(=O)Nc2ccc(C(=N)N)cc2)c(O)c(C(C)(C)C)c1`, the outcome is reported as “inactive”. With `Cc1ccc2c(NN=Cc3ccc(N(C)C)cc3)cc(C)nc2c1` the outcome was “inactive”. With `CC1CCCN(S(=O)(=O)c2cc(Br)cc3c2N(C(=O)C2CC2)CC3)C1` (stereo not given) the outcome was “inactive”. In the case of `Cc1cc(OCCCN2CCCCC2)ccc1NC(=O)COc1ccc(Cl)cc1C(=O)c1cc(C#N)cc(C(F)(F)F)c1`, the outcome is reported as “inactive”. `CCCCCCN1CCC(NCc2cccc([N+](=O)[O-])c2)CC1` was tested, and the outcome was “inactive”. `CCCCCN1CCCN(Cc2cccc(NC(=O)c3ccc(Cl)c(Cl)c3)c2)CC1` was tested, and the outcome was “inactive”. In the case of `CCc1c(CCNCCCCCCNCCc2ccc([N+](=O)[O-])cc2)ccc(OC)c1OC`, the outcome is reported as “inactive”. `Cc1cc(-c2ccc(NC(=O)N3CCc4cc(Br)c(N5CCN(C)CC5)cc43)cc2)ccc1C#N` was tested, and the outcome was “inactive”. In the case of `COc1ccccc1C1CCN(C2CCC(NC(=O)/C=C/c3cc(F)cc(C(F)(F)F)c3)CC2)CC1` (stereo not given), the outcome is reported as “inactive”. `O=[N+]([O-])c1cccc(-c2nc(-c3ccc(Br)cc3)[nH]c2-c2ccc(Br)cc2)c1` was tested, and the outcome was “inactive”. `COc1ccccc1-c1ccc(CNC(=O)C(CN2CCN(C)CC2)c2ccccc2)cc1` (stereo not given) was tested, and the outcome was “inactive”. `CCNS(=O)(=O)c1ccc(Oc2ccc([N+](=O)[O-])cc2)cc1` was tested, and the outcome was “inactive”. In the case of `CCOc1cc2ncnc(Nc3ccc(OCc4ccccc4Br)c(OC)c3)c2cc1OCC`, the outcome is reported as “inactive”. For `Cc1onc(-c2ccccc2Cl)c1C(=O)Nc1cc(Cl)c(Cl)cc1Cl`, the outcome was “inactive”. For `Cc1cc(OCC(=O)Nc2ccc(-c3nc4ccccc4[nH]3)cc2)cc(C)c1Cl`, the outcome was “inactive”. For `COc1cc(Cc2cnc(N)nc2N)ccc1OCc1ccc(NC(C)=O)cc1`, the outcome was “inactive”. For `CCn1c(CN2CCN(Cc3ccccc3)CC2)nc2cc(NC(=O)c3cccs3)ccc21`, the outcome was “inactive”.
